Here are results for 14 compounds from PubChem BioAssay (EPA / NIEHS).

Calls of active or inactive are those of the source. How the source made its calls: active means hit-call score of the fitted dose curve at least 0.9, where 1 is the maximum; inactive means score below 0.9.

Read-out in this test: MicroRNA 122 (MIR122), gene 406906
Briefly: LTEA_HepaRG_MIR122: Life Technologies and Expression Analysis (LTEA) Assay for MicroRNA 122 (MIR122) using HepaRG (AID 2283516). Conditions: mRNA level, 48 h; actives raise or lower the signal. How it is done: LTEA_HepaRG is a cell based, multiplexed-readout assay that uses HepaRG, a human liver cell line, with measurements taken at 48 hours after chemical dosing on a 96-well plate.LTEA_HepaRG_MIR122 is one of 102 assay component(s) measured in the LTEA HepaRG cell culture assay. It is a marker of MicroRNA.Data from the assay component LTEA_HepaRG_MIR122 was analyzed into 1 endpoint. This assay endpoint, LTEA_HepaRG_MIR122, was analyzed with bidirectional fitting relative to DMSO as the negative control and baseline of activity. Using a type of inducible reporter, measures of mRNA induction for gain or loss-of-signal activity can be used to understand regulation of transcription factor activity. To generalize the intended target to other relatable targets, this assay endpoint is annotated to the microrna intended target family, where the subfamily is post-transcriptional regulation.
A total of 1060 chemcials from the ToxCast library were tested in eight-point concentration-response experiments. Cell culture and cytotoxicity assays were conducted at Thermo Fisher Scientific's Custom Services facility (Madison, WI). A single lot of human HepaRG cells (Thermo Fisher Scientific, Frederick, MD) was used for the cell culture experiments. 96-well format collagen type I coated plates of human HepaRG cells were prepared using established methods. Briefly, cryopreserved HepaRG cells were thawed, plated at a density of approximately 100,000 cells/well in HepaRG Thaw, Plate, and General Purpose media (HPRG770, Thermo Fisher Scientific), and incubated for 48 hours. 0.5% DMSO was selected as vehicle control to balance the requisite need of DMSO in HepaRG cultures to maintain differentiation (for example, baseline metabolism, proportions of hepatocytes vs. cholangiocytes), while enabling further hepatic receptor pathway activation (for example, PXR and CAR) in response to chemical exposure. 48 hours after plating, the culture medium was replaced with HepaRG Serum-Free Incudtion Media. Cells were exposed to each test chemical in duplicate and maintained in CO2 incubators for another 48 hours. Chemical plates were thawed to room temperature and 200x concentrations of treatment groups were prepared. 8-point conentration-reponse curves were made with the highest exposure at 100 uM, followed by half-log dilutions, all in 0.5% DMSO. Each test plate contained variouse controls, induction positive controls (1mM phenobarbital), cytotoxicity positive controls ([…] aflatoxin B1), vehicle controls (0.5% DMSO), and total lysis controls (0.5% DMSO). Cell morphology images were taken using an Essen IncuCyte FLR automated microscope, with six 96-well plates imaged in about 24 minutes. Images were captured and exported and JPEG files. Spent culture media was transfered to black-well plates for the LDH assay, and remaining media was sorted at -80 C for later use. Cells were treated with RLT buffer and frozen until shipped for gene expression analysis. Total RNA was isolated from the cell suspension in 75 uL of Buffer RLT (Qiagen, Germantown, MD 20874) by Quintiles/Expression Analysis (Durham, NC) using a custom isolation procedure. Total RNA from each plate well was transferred to a preamplification plate. Fluidigm's 96.96 Dynamic ArrayTM (Fluidigm, Amsterdam, the Netherlands) technology was used for gene expression analyses by quantitative reverse transcription polymerase chain reaction (qRT-PCR, performed by Quintiles/Expression Analysis, Durham, NC)89. Standard TaqManTM Assays (Applied Biosystems/ThermoFisher Scientific, Foster City, CA) were used to assess the expression of 93 genes selected based on their selectivity and sensitivity to important hepatic receptors known to be modulated by environmental chemicals; importance in human hepatocyte functionality; and hepatotoxicity. […]
In the case of `CN(C)C(=S)S`, the call was inactive.

In the case of `CC(C)(C)c1ccccc1O`, the compound was classed as inactive.

With `O=C(O)C1(c2ccc3c(c2)OC[C@H](Cc2ccc(-c4ccccc4)cc2)[C@H]3O)CCCC1`, the compound was called inactive.

Regarding `CC(C)O.CC(C)O.OCCN(CCO)CCO.OCCN(CCO)CCO.[Ti]`, the compound was classed as inactive.

With `OCCN(CCO)CCO`, the result was inactive.

As for `COc1ccccc1N`, the compound was classed as inactive.

On to `O=C(N[C@H]1CN2CCC1CC2)c1ccc2c(c1)OCCO2`, for which the compound was classed as inactive.

`Oc1cc(Cl)c(Cl)cc1Cl`: the call was inactive.

Turning to `CCCCCCCCCCCCc1cccc(S(=O)(=O)O)c1`, the compound was classed as inactive.

`Clc1cccc(Cl)c1Cl`: the compound was classed as inactive.

As to `Cc1cc(C)cc(C)c1`, the result was inactive.

Regarding `N#Cc1cccnc1`, the result was inactive.

With `Oc1c(Cl)cc(Cl)cc1Cl`, the result was inactive.

With `Clc1cccc(Cl)c1`, the compound was classed as inactive.
